target: KCNRG; test: pooled miR-30 sensor sort-seq; sequence = guide strand; details: shRNA
Further: reference of the scale not given here.

Sequence	sensor-assay potency score (higher = more potent)
TCTGGTATGATGATAGTCTCTG	0.569
TTTTGTCTTCAGAAGATACTGT	0.229
TTTTGGTGTTTCATTCGTGATG	-1.02
TTTGTCTTCAGAAGATACTGTT	-0.101
TACTGTTCTAGTGCTGACCAAA	-1.23
TTCGTGATGAGCACTTCAGGGC	0.363
TTGTCTTCAGAAGATACTGTTC	-0.478
TAGAAACATACCTGACTCCAGT	-0.214
TATGATGATAGTCTCTGGTTTT	-0.744
TTCTAGTGCTGACCAAATGAAA	-1.49

target: KCNS2; test: as above; details: shRNA

Sequence	sensor-assay potency score (higher = more potent)
TCGAAGTAGAACTCCCGCTGGA	-0.212
TTCTTTGTAGCTGTATTTCAAA	-1
TGCTCCACGATTTCGAACCTAG	-0.681
TTACACCATAACCATAAGGTGC	-1.42
TACTCCTTACACCATAACCATA	-1.82
TAGGGCATTCTTGAAGAACTTG	-0.408
TAGAATAGCGTACACGATGGAC	-0.475
TAGTCCCTTAAATTGACCGAAG	-1.33
TAGAAATGCAGCACGTAGGGGA	0.48
TTAAACTGAGTTCACTTGGTGA	-0.682
TTTAAACTGAGTTCACTTGGTG	0.664
TTTATGGGCATAATAGTCCCTT	-0.514

target: KCTD3; test: as above; details: shRNA

Sequence	sensor-assay potency score (higher = more potent)
TAGTTATAGGAACAACATCTTG	-1.48
TTGTAGTACAGTCAACAGCCTG	-1.16
TGATTCTGTAACACACAGCAAA	-1.06
TTGAGTAGCTCTTCTTCGGTTG	-0.328
AGGAACAACATCTTGAACCTGC	-0.641
TTGCATTTAAAGCTACTCGTTC	-0.407
TTTGAGTAGCTCTTCTTCGGTT	-0.151
TTATCTTTCATTCGCAAGGGGA	-0.381
TGTAGTACAGTCAACAGCCTGG	0.267
TATCAATAAATATAGCACCAGT	-0.952
TTTAAATTTACAATTACCCTAT	0.0082

target: KDELR1; test: as above; details: shRNA

Sequence	sensor-assay potency score (higher = more potent)
TAGAGTGAGATGTAGTTGGTGA	0.498
TAAGTAGCTTTGAACTTGCTAT	-0.0372
TCGTAAGTAGCTTTGAACTTGC	-0.201
TAAATCAACCAGACCGTGGTGA	0.82
TAGACCACCTTCATACACGTGT	0.283
AGGAACTCCACTCTGAACGTGT	-0.99
TTGAAGAGATAGAGCGTGCGGT	-0.25

Source: the OligoGym collection
